Screening results (PubChem BioAssay)
This is one part of a sample in which hits are shown more often than they occur.
Pf Dd2 growth: blocks in vitro growth of P. falciparum Dd2 | AID 1347417 | Potency, µM (top dose mostly 28.9 µM), without a hit: at the highest dose activity, negative = inhibition, hits mostly inhibitors | P. falciparum Dd2 growth, SYBR Green, 72 h | 120,000 compounds, 4.3% hits; active = well fitted inhibition curve with a large enough effect;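 also: plate controls were DMSO vehicle for no effect and reference drug for full effect; nearly all actives have a fitted effect of over 65% in size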
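Infected erythrocytes (Dd2, 0.3% parasitemia, 2.5% hematocrit final) are added to compound in RPMI-1640/Albumax II medium, grown 72 h at 37C in low oxygen, then lysed with saponin/Triton-X containing SYBR Green and read by fluorescence.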
The depositor's hits bear a star; i = inactive; [ ] = remark or other dose. Potency is read from the fitted curve at half-maximal effect.

SMILES | Pf Dd2 growth
COc1ccc(-c2noc(CN(C(=O)C(C)Oc3ccc(C)cc3)C(C)C)n2)cc1 (centres undefined) | 10µM*
Cc1cc(C(=O)N2CCC(Oc3ccccc3)C2)n(C)n1 (centres undefined) | i
C[C@]1(CO)[C@H]2Cc3sc(NC(=O)c4c(F)cccc4F)nc3[C@@H](CC(=O)NC3CCCC3)[C@]2(C)CC[C@H]1O | 5µM*
Cn1ncc(N2CCCC(CC(=O)NC3CC3)C2)cc1=O (centres undefined) | 45%
COc1ccc(C2NC(=O)N(CC(=O)NC(C)C)C3=C2C(=O)OC3)cc1 (centres undefined) | -4%
COc1ccc(Cl)cc1-c1ccc2c(c1)C(=O)N1CCN(C(=O)C3CCCCC3)C[C@@H]1C(=O)N2 | i
Cc1cccc(C)c1-c1cc(C(=O)NC2CC2)c2cnn(C)c2n1 | 1%
CN1[C@@H](CCC(=O)NCc2ccc(F)cc2)CNC(=O)[C@@H]2[C@H]1CCN2Cc1ccc(O)cc1 | -23%
COCCN1CCC(N2CCN(C(=O)C3CCOCC3)CC2)C1=O (centres undefined) | -14%
CCCNC(=O)CN1C(=O)COc2ccc(S(=O)(=O)N3CCC(C)CC3)cc21 | -21%
CCOc1ccc2oc(=O)cc(CN3CCN(c4ccccc4)CC3)c2c1 | i
Cn1cc(CN2C[C@@H]3C[C@H](C2)c2ccc(NC(=O)COc4ccccc4)c(=O)n2C3)c2ccccc21 | -3%
COCCN1CCCCCC(O)c2cc(C(=O)NCC(C)C)ccc21 (centres undefined) | -11%
c1cncc(-c2nc3ccncc3[nH]2)c1 | -17%[44.1 µM]
O=C(CN1C(=O)NC2(CCOCC2)C1=O)Nc1cccc(F)c1 | 87%
Cc1cc2nc(CO[C@H]3CN(C)C[C@H]3F)[nH]c2cc1C | i
CN(C)C(=O)CN1C(=O)CO[C@H](c2ccc(NS(=O)(=O)Cc3ccccc3)cc2)[C@H]1CO | 5%
Cc1cc(C[C@@H]2COC[C@@H]2NC(=O)c2c(C)cc(C)n(C)c2=O)on1 | 10%
O=C(NC[C@H]1OC[C@@H](N(Cc2ccccc2)Cc2ccccc2)[C@@H]1O)c1ccccc1 | i
O=C(CC1N=C2c3ccccc3N=C(SCC(=O)Nc3ccc(F)cc3)N2C1=O)NCc1cccs1 (centres undefined) | 18%
CN1CCCCCCN(C(=O)Cc2cccnc2)[C@@H]2CCC[C@@H]2C1=O | 11%
CCOc1ccc(-c2cc(OC(=O)c3ccc(OC)cc3)c3c(C)oc(C)c3c(=O)c2)cc1 | 10µM*
O=C(Cc1ccccc1)Nc1sc2c(c1C(=O)Nc1ccccc1Cl)CCCC2 | 13%
CCN(CC)S(=O)(=O)NC1CCCN(CCCc2ccccc2)C1 (centres undefined) | -2%
C[C@@H]1C(=O)O[C@H]2[C@H]1CC[C@@]1(C)Cc3sc(Nc4ccc(O)cc4)nc3[C@@H](C)[C@H]21 | i
SMILES | Pf Dd2 growth
COc1ccc(CCc2nc3nccc(-c4ccc(OC)c(OC)c4)n3n2)cc1OC | 13µM*
O=C1NC(=NC2CCCC2)C2(CCN(CC3CC3)C2)N1c1cccnc1 (centres undefined) | -12%
Cc1ccc(S(=O)(=O)N2CCC(OC3CCN(Cc4ccccc4)CC3)CC2)cc1C | 0.89µM*
O=S(=O)(c1ccccc1C(F)(F)F)N1CCC2(CCCNC2)C1 (centres undefined) | 7.9µM*
CN(C)c1ncccc1CNC(=O)COc1ccccc1Cl | -12%
CS(=O)(=O)N1CCCN(C(=O)C2CCOCC2)CCNC(=O)CC1c1ccccc1 (centres undefined) | 18%
CCCCN1CCC(CNC(=O)c2cccc(C3CCNC3)c2)CC1 (centres undefined) | -9%
COc1ccc2c(CNCc3cccs3)c(C(=O)O)n(Cc3ccccc3)c2c1 | -18%
COc1ccc(N(C)C(=O)c2c(C)oc3c2CN(Cc2ccc(F)cc2)CC3)cc1 | 13µM*
COc1ccccc1C(=O)NC1CCN(c2cc(-c3ccc(Cl)cc3)[nH]n2)CC1 | i
CC(C)N1CC[C@H](c2nc3ccc(C#N)cc3[nH]2)C1 | -16%[44.1 µM]
CCn1cc(CN2CCC3(CC2)CC(O)CCO3)c2cc(OC)ccc21 (centres undefined) | -25%
COc1ccc(NC(=O)c2c(NC(=O)COc3ccccc3)sc3c2CCCCC3)cc1 | 11%[0.594 µM]
CC(C)C1=NOC2(CCN(C(=O)c3ccccn3)C2)C1 (centres undefined) | 11%[44.1 µM]
COc1ccc(C(=O)Nc2nc3n(n2)C(c2ccc(Cl)cc2)C=C(c2ccccc2)N3)cc1OC (centres undefined) | 7.9µM*
CCCN1CCCC12Cc1ccccc1CN(C(=O)C(C)C)C2 (centres undefined) | 8.9µM*
O=C(c1ccc2c(c1)OCO2)N1CCC2(CC1)COc1ccccc1NC2=O | 16%
CCCCc1ccc(NC(=O)c2ccc(=O)n(Cc3cccc(C)c3)c2)cc1 | i
CCn1ccc(C(=O)N2CC(N(C3CCOCC3)S(C)(=O)=O)C2)n1 | 15%
Cc1cc(C)cc(NS(=O)(=O)c2ccc3[nH]cc(C(=O)NCCc4ccccc4)c(=O)c3c2)c1 | 37%
COc1ccc(NC(=O)Cn2ccn3nc(-c4ccccc4)c(CO)c3c2=O)cc1 | 16%
O=C(O)Cc1cc(C2CCN(Cc3cn(-c4ccccc4)nn3)CC2)n[nH]1 | 2%
O=C(NCCc1ccccc1)C1Cn2cccc2C(=O)N1Cc1ccccc1 (centres undefined) | -20%
CCC1=C(C(=O)OC)C(c2cccc(C)c2)N2C(CC(=O)N3CCOCC3)=CSC2=N1 (centres undefined) | -29%
O=C(NCc1nnc2cc(-c3nc(C4CC4)no3)ccn12)c1c(F)cccc1F | i
SMILES | Pf Dd2 growth
Cc1cnc(CC2CCN(C(=O)CC3CCCC3)CC2)n1Cc1ccc(F)cc1 | 3.2µM*
COCCn1cc2c3c(cccc31)CN(C(=O)c1cccc(Cl)c1)CC2 | -1%
O=C(Nc1ccc(-c2nnc3n2CCCC3)cc1)c1ccc2ccccc2n1 | 1µM*
Cc1ccccc1NC1CCn2c(nc(C)c2C(=O)Nc2ccccc2)C1 (centres undefined) | i
Cc1nc(NC(=O)Cn2nc3c(cc2=O)CCCC3)sc1C | -12%
CN(Cc1nccs1)c1cc(C2CC(O)C2)ncn1 (centres undefined) | -4%
Cn1nccc1CN1CCC2(C1)C(=O)Nc1ccccc12 (centres undefined) | 2%[44.1 µM]
CC(C)CNc1ccc2c(n1)C(C)(C(=O)NC1CC1)CN(Cc1ccccc1)C2 (centres undefined) | -19%[44.1 µM]
COCCc1nc(-c2cnc(C3CC3)nc2)n(-c2ccc(F)cc2F)n1 | -2%
Cc1nc(N2CCC(C(=O)NCc3ccc4c(c3)OCO4)CC2)cc(C(F)(F)F)n1 | -16%
O=C(Cn1cccc1-c1nc(-c2ccc3c(c2)OCO3)no1)NCc1ccc(F)cc1F | 12%
O=C(Cn1cccc1-c1nc(-c2ccc(F)cc2)no1)Nc1ccccc1 | -18%
CC(C)CCN1CC2(CCCN(S(=O)(=O)c3cnn(C)c3)C2)CCC1=O (centres undefined) | -6%
CCn1ccc(C(=O)N2CCC(CC(=O)NC3CC3)C2)n1 (centres undefined) | -7%
COc1cccc(COC2CN(CC(C)C)C(=O)CN(C(=O)c3csc(C(C)=O)c3)C2)c1 (centres undefined) | -22%
CCOC(=O)C1(Cc2cccc(C(F)(F)F)c2)CCN(Cc2cc(C(C)C)n[nH]2)CC1 | 7.1µM*
Cc1noc([C@@H]2CC(F)(F)CN2C(=O)Cc2ccc(F)cc2)n1 | i
C=CCC1(C(=O)O)CCCN(C(=O)c2cn(CCN)nn2)C1 (centres undefined) | 4%
O=C(c1ccccc1)N1CCn2c(nnc2C2CCNCC2)C1 | 5%
